# PubChem BioAssay (NCI)
# About 79,000 compounds went through this panel and 15% of them were active in at least one assay; those are over-represented in the sample as a whole. Unmarked numbers belong to inactive results. Calls of active or inactive are those of the source. No stated cut-off is given here; in the data, active means growth inhibition above about 70%; inactive means the rest.
# Assay: NCI Yeast Anticancer Drug Screen. Data for the mlh1 strain (AID 171);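 further: 0% = growth of vehicle-treated control cultures of the same strain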
# Settings: S. cerevisiae mlh1 strain growth inhibition, active compounds read high
# Method: Growth inhibition of yeast strains with defined genetic alterations is measured as a screen for potential anti-cancer activity. Selected strains with alterations in DNA damage repair or cell cycle control were exposed to compounds and growth inhibition was measured relative to vehicle treated controls. The strain used in this assay is mlh1
Compound,growth inhibition (at 1.2 µM),growth inhibition (at 3.7 µM),growth inhibition (at 11.0 µM),growth inhibition (at 33.0 µM),growth inhibition (at 100.0 µM)
CCCCCOC(=S)SC(=O)OCC,-1%,2%,14%,63%,95% (active)
CCOC(=O)C1=C(C)NC(C)=C(C(=O)OCCNC(=O)c2ccc(N=[N+]=[N-])cc2)C1c1ccccc1C(F)(F)F (stereo not given),6%,-5%,-1%,9%,28%
CCOC(=O)C(C(=O)OCC)=P(c1ccccc1)(c1ccccc1)c1ccccc1,1%,-2%,0%,1%,92% (active)
O=c1nc2n(Cc3ccccc3)c3ccccc3nc-2c(=O)[nH]1,-3%,3%,65%,93% (active),97% (active)
O=C(CC(C(=O)O)N1CCOCC1)c1ccccc1 (stereo not given),-3%,-3%,4%,37%,77% (active)
CCCCCCCCCCCC1N=C(N)NC(CCCO)=C1C(=O)OC (stereo not given),6%,99% (active),99% (active),99% (active),98% (active)
CN(C)c1nc(=Nc2cccc(Cl)c2)ss1,11%,50%,96% (active),99% (active),99% (active)
Clc1ccc2c(c1)N(CCCN1CCCC13CCCCC3)c1ccccc1S2,0%,2%,-4%,-15%,8%
